# IL-1B inflam inh: blocks inflammasome-driven IL-1 beta release | THP-1 LPS/ATP IL-1B secretion, AlphaLISA, 16 h; active compounds read low | activity change, % at 57.5 µM | 360,000 tested, 4.7% active; in the data active = activity change below about -50%; inconclusive = mostly about -30% to -49%; also: % is scaled to controls: 0 for no effect and ±100 for the full control effect
#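 Secreted IL-1B measured by AlphaLISA bead assay after 16 h compound exposure of THP-1 cells; compounds (final up to 57.5 uM) added 1 h before LPS (250 ng/mL) and ATP (1.25 mM) stimulation; lower signal means less secretion.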
# ATXN viability: cell viability loss in ATXN counter-screen; S2 cells (HEK-293 line with an ATXN2-luciferase reporter) viability, CellTiter-Fluor protease fluorescence, 24 h; Potency, µM (top dose mostly 56.7 µM), actives largely listed as cytotoxic; 400,000 tested, 0.49% active; AID 651635; also: potency is read from the fitted curve at half-maximal effect; nearly all actives have a fitted effect of over 40% in size
# D3 antag: antagonists of human D3 dopamine receptor | D3R cells, DiscoveRx beta-arrestin luminescence, antagonist mode; active compounds read low | max response, negative = inhibition, % | 360,000 tested, 2.5% active | AID 652054; in the data active = max response below about -50%; inconclusive = no clear call, values can overlap the other calls; also: % is scaled to controls: 0 for no effect and ±100 for the full control effect
# Target sequence (P35462 whole entry, looked up): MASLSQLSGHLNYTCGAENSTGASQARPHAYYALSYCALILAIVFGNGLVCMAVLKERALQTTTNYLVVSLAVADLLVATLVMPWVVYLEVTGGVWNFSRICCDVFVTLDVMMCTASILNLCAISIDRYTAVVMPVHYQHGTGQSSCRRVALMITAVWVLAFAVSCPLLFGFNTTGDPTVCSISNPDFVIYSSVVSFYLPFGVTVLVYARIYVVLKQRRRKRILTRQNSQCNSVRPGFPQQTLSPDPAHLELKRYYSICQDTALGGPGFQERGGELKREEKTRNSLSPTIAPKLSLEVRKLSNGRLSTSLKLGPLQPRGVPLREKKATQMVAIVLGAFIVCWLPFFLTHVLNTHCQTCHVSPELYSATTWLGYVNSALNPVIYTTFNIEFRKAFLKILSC
#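 Cells plated overnight at 1500 cells/well, then exposed to library compounds with dopamine controls for 90 minutes at 37 degrees C. DiscoveRx reagent added for 30–60 minutes at room temperature; luminescence read, quantitative HTS format.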
# ATXN2 expr inh: ATXN2 expression inhibition | HEK-293 ATXN2-luciferase reporter, luminescence, 24 h | Potency, µM (highest dose often 57 µM), without a hit: at the highest dose activity change, negative = inhibition, actives largely listed as inhibitors | 360,000 tested, 0.72% active; also: potency is read from the fitted curve at half-maximal effect; % is scaled to controls: 0 for no effect and ±100 for the full control effect; nearly all actives have a fitted effect of over 55% in size
#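 ATXN2-luciferase reporter cells (luciferase flanked by upstream and downstream ATXN2 gene portions) were treated 24 h at 37 °C with compounds at up to 57 uM. SteadyGlo luminescence gave expression; GF-AFC fluorescence gave viability.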
# D3 ag: activates the human D3 dopamine receptor | 410,000 tested, 0.58% active | max activation, % | D3R DiscoveRx beta-arrestin cells, luminescence, 90 min | AID 652048; in the data active = max activation above about 30%; also: 0% is about no effect
#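 Agonist mode: compounds and dopamine controls were applied to plated cells for 90 min at 37 degrees C after an overnight attachment at 1500 cells/well. Luminescent read-out followed 30 - 60 minutes at room temperature with DiscoveRx detection reagent.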
# Integrin act MD: activators of alpha7 integrin expression for muscular dystrophy | alpha7betagal myoblasts, beta-gal FDG fluorescence, 48 h | Potency, µM (series often up to 38.3 µM), inactives show at the highest dose activation, actives largely listed as activators | 350,000 tested, 0.064% active | AID 624291;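 also: potency is read from the fitted curve at half-maximal effect; 100% = response of the positive control SU9516; nearly all actives have a fitted effect of over 60% in size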
#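 alpha7betagal+/- myoblasts (passage 13, 250/well) treated 48 h at 37C with compounds at 1:260 dilution of DMSO stock. Lysed, then beta-galactosidase activity read as FDG fluorescence (ex 480/em 540) after 30 min, with pre-read for autofluorescence.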
# * marks the source's active call; other numbers are inactive results; i = inactive; ? = inconclusive; nt = no result shown; ! = a repeat was not active; [ ] = remark or other dose. Compounds with a hit are over-represented: about 7% of the library has one in this group of screens. Unless noted, calls follow the shape of the dose curve; as a rule, active = well fitted curve in the direction sought with a large enough effect; inconclusive = small, poorly fitted or top-dose-only effect, or another doubt; inactive = no such curve, though single readings can be large; an effect the other way counts as inactive or inconclusive.
SMILES,IL-1B inflam inh,ATXN viability,D3 antag,ATXN2 expr inh,D3 ag,Integrin act MD
O=C(Nc1cc(C(=O)N2CCCC2)ccc1N1CCCC1)c1ccccc1F,-11.0,i,55.9,-12.6%,61.3*,-31.3%[7.66 µM]
Cc1cccc(/C=C/c2onc(C)c2[N+](=O)[O-])n1,-96.7*,17.8µM*,?,?,-3.6,-46.2%
CN(C)c1ccc(C(C(=O)NC2CCCCC2)N(Cc2ccco2)C(=O)c2snc(C(N)=O)c2N)cc1 (centres undefined),-71.8*,i,20.5,-26.7%,6.8,-58.9%
CCC(=O)c1ccc(OCC(O)Cn2c(C)nc3ccccc32)cc1 (centres undefined),24.4,i,41.0,-7.5%,7.0,-49.1%
CCC(C)Cn1cnc2c(SCc3ccccn3)nc(N)nc21 (centres undefined),-8.5,i,2.2,2.9%,-1.5,-39.5%
CCCNC(=O)COC(=O)c1ccc(-c2ccccc2)cc1,-20.5,i,?,?,-10.3,-4.1%
O=C(Nc1ccccc1)c1ccc(N2CCN(c3ccccc3)CC2)c(S(=O)(=O)N2CCOCC2)c1,-16.0,nt,10.0,nt,-0.8,1.8%
COc1ccc(C(=O)c2cn(Cc3ccc(F)cc3)c3ccc(C)cc3c2=O)cc1,nt,17.8µM*,nt,?,5.8,nt
COc1ccc(C(CNC(=O)COc2cc(C)cc(C)c2)N2CCCCC2)cc1 (centres undefined),nt,?,nt,-21.7%,-21.0,nt
COC(=O)N1C(=O)[C@](c2ccc(OC)cc2)(C(C)C)N1C(=O)OC,-91.8*,?,3.4,6.6%,8.5,-6.0%
Cc1ccc(C(=O)OCC(=O)NC2CCCC(C)C2C)cc1S(=O)(=O)N1CCCCC1 (centres undefined),9.2,i,-1.0,-8.7%,0.4,-9.7%
CCN(CC)c1ccc(N2C(=NC(=O)C3CCCO3)SC3CS(=O)(=O)CC32)cc1 (centres undefined),?,i,10.6,7.7%,1.0,18.9%
CCOC(=O)C(C(=O)OCC)C(Nc1cccc(Br)c1)c1ccccc1 (centres undefined),-68.4*,?,?,0.0%,-5.0,-34.5%[7.66 µM]
Cc1cc(C)nc(NS(=O)(=O)c2ccc(N3C(=O)c4ccccc4C3=O)cc2)n1,18.4,i,7.2,3.3%,5.4,-3.3%
O=C1CCN(Cc2ccccc2)C=C1c1ccc(Cl)cc1,-5.5,i,0.0,-9.7%,-2.5,19.2%
COc1ccc(CN(C)CC2CCCN(CCc3ccc(F)cc3)C2)cc1OC (centres undefined),?,?,-14.3,nt,-12.9,-12.3%
O=C1/C(=C/c2ccccc2)Oc2cc(OC(=O)N3CCOCC3)ccc21,-68.2*,i,14.0,45.3%,8.3,-27.2%
Cc1cccn2cc(CCNC(=O)Cc3cccs3)nc12,-73.9*,i,-7.7,5.4%,3.7,18.9%
O=C(NN1C(=O)NC2(CCCCC2)C1=O)c1ccc(-c2ccccc2Cl)o1,?,i,-52.2*,4.9%,-6.4,23.2%
O=C(c1ccccc1NS(=O)(=O)c1ccc([N+](=O)[O-])cc1[N+](=O)[O-])N1O[C@@H]2C=C[C@H]1C2,-72.4*,nt,29.7,?,-0.2,-20.5%
CCCCCCCC(=O)NNC(=O)Cc1ccccc1,4.3,i,19.5,2.5%,-24.8,18.1%[7.66 µM]
CC1(Oc2cccc(C#N)c2)CCN(Cc2csc3ccccc23)C1 (centres undefined),-6.6,i,-80.9*,-10.4%,-25.1,nt
Cc1ccc2c(CN3CC(C)CC(C)C3)cc(=O)oc2c1 (centres undefined),35.1,i,-4.3,23.5%,-2.7,-10.5%
CCOc1cc(CNCCc2ccc(S(N)(=O)=O)cc2)ccc1OCc1ccc(Cl)cc1,-109.2*,?,18.6,?,-8.0,-2.9%
Cc1ccc(NC(=O)C2CCN(C(=O)c3sc4nc[nH]c(=O)c4c3C)CC2)cc1F,nt,nt,nt,nt,-16.5,nt
SMILES,IL-1B inflam inh,ATXN viability,D3 antag,ATXN2 expr inh,D3 ag,Integrin act MD
O=c1c2ccccc2nc(SCCN2CCCCC2)n1CCc1ccccc1,-60.2*,?,-56.1*,-25.1%[11.3 µM],-10.1,-45.8%
Cc1ccc2c(c1)N(CCC(=O)NCc1ccccn1)C(=O)CO2,-15.2,i,-63.6*,1.3%,-5.2,0.0%
CC(=NNC(=S)N1CC2CCC(CC2)C1)c1ccncn1,0.0,?,2.5,0.316µM*,5.3,-2.1%
Cc1nnc(SCC(=O)NC2CCCCCC2)n1N,-10.7,i,-4.6,nt,-9.5,?
CN1CCN(c2ccccc2/C=N/NC(=O)c2cccnc2)CC1,6.6,i,-50.1*,nt,-17.7,9.9%
COc1ccc(C(=O)/C=C/c2ccccc2)c(O)c1,-99.0*,?,?,-29.9%,-31.9,-4.9%
O=C(CSC1=Nc2ccccc2N=C(c2ccc(F)cc2)C1)NCc1ccc(F)cc1,nt,i,nt,-5.1%,-13.3,nt
COc1ccc(N2C(S)=C(C#N)C(=O)NC2c2ccco2)cc1 (centres undefined),3.9,i,-18.0,23.2%,-22.1,-2.2%
COc1cc2[nH]c(C(=O)N3CCC(Cc4ccccc4)CC3)cc2c(OC)c1OC,-14.8,i,-9.3,-18.5%,-2.1,0.0%
CSc1ccc(/C=C(\C#N)C(=O)NC2CCCCC2C)cc1 (centres undefined),-119.9*,i,-5.2,4.6%,-4.8,0.7%
COc1cc(C(=O)NC(=S)Nc2nc(-c3ccc(F)cc3)cs2)cc(OC)c1OC,i,i,-0.3,8.5%,1.0,42.4%
CCCCCCCCNS(=O)(=O)CCNCc1ccccc1OC,-61.6*,?,-51.3*,-35.7%,-14.2,-19.3%
CC1=C(C(=O)OCc2ccccc2)C(c2ccc(N(C)C)cc2)NC(=O)N1 (centres undefined),-60.1*,i,-12.4,-0.9%,-2.6,1.1%
COc1cccc(C2CC(C(F)(F)F)n3nc(C(=O)Nc4c(C)n(C)n(-c5ccccc5)c4=O)cc3N2)c1 (centres undefined),1.6,i,-86.8*,-15.4%[2.22 µM],5.5,-15.9%
C[C@@H]1C(c2ccc(F)cc2)=NN(c2ccccc2)[C@H]1C(=O)N1CCOC1=O,-15.4,i,-5.3,9.9%,4.4,8.3%
CCN(CC)S(=O)(=O)c1ccc(N2CCOCC2)c(NC(=O)c2cc(Cl)c3c(c2)OCO3)c1,-8.4,i,23.9,nt,6.0,22.8%
CCN(CC)c1ccc(C(=O)Nc2ccccc2)cc1[N+](=O)[O-],-95.6*,?,5.9,42.2%,-6.1,-2.6%
O=C(c1ccc(Cl)c(S(=O)(=O)N2CCOCC2)c1)N(c1ccccn1)C1CCCCC1,28.6,i,11.1,-9.5%,4.1,-6.5%
NS(=O)(=O)c1ccc(N2N=C(c3ccccc3)CC2c2cccc(Cl)c2)cc1 (centres undefined),-70.2*,i,-15.3,?,-14.8,-27.5%
COc1ccc(NC(=O)c2ccc([N+](=O)[O-])s2)c([N+](=O)[O-])c1,0.0,i,4.5,-27.6%,-1.6,-45.4%
Cc1cc(C)c(C(O)c2ncc(-c3ccccc3F)[nH]2)c(C)c1 (centres undefined),-19.5,i,-6.0,-17.0%,-1.1,nt

# Source: PubChem
